The structures appear in SMILES notation. Screen size: about 200,000 compounds; about 25 (0.01%) were called active. A call without a number means that no potency is given here. Roughly 23% stayed inconclusive and do not appear here. This excerpt belongs to a sample that is enriched for actives. A number with no mark means an inactive call. Calls come from the whole dose curve; as a rule, active = well fitted inhibition curve with a large enough effect in the signal ratio, with a control signal flat (not every such curve was filed as active); inconclusive = small, poorly fitted or top-dose-only effect, or effect the other way, or a change in a side signal; inactive = flat fitted curve, though single readings scatter; the % refers to the signal ratio.
Potency is the fitted concentration of half-maximal effect.

This assay is described as follows: qHTS Assay for Modulators of Lamin A Splicing. The note with it: HeLa LMNA splicing GFP/RFP minigene ratio, 48 h; series mostly up to 46 µM. The source says:
NCGC Assay Overview: Hutchinson-Gilford Progeria Syndrome (HGPS) is a pediatric premature aging disease caused by a spontaneous mutation in the lamin A/C (LMNA) gene. The mutation activates a cryptic splice site in the LMNA pre-mRNA which results in production of a pre-lamin A protein that cannot be processed properly. The mutant protein accumulates in the nucleus and negatively affects numerous cellular functions. Correction of the splicing defect in HGPS patient cells using a targeted oligonucleotide (exo11) leads to reversal of the cellular disease phenotypes. To identify small molecule modulators of aberrant LMNA splicing, a homogenous assay was constructed in HeLa cells that used a GFP containing minigene to report on correction of aberrant splicing in lamin A and a RFP (DsRed2) to report on cell viability, uniformity and nonspecific effects on the assay signal. This assay was adapted to laser-scanning microplate cytometry (Acumen, TTP Labtech) where miniaturization of the assay to a 1,536-well plate format was possible. References: Bowen, W. P.; Wylie, P. G. Application of Laser-Scanning Fluorescence Microplate Cytometry in High Content Screening. Assay Drug Dev Technol 2006;4:209-221. Scaffidi P, Misteli T. Reversal of the cellular phenotype in the premature aging disease Hutchinson-Gilford progeria syndrome. Nat.
NCGC Assay Protocol Summary: Reagents/Controls: Stable clones expressing DsRed2 and lamin A-EGFP were generated by Cell and Molecular Technologies in S3 HeLa cells. HeLa cells were prepared for the assay when they were 70-90% confluent. The cells were counted and resuspended in Opti-MEM I (no phenol red; Gibco), 2% FBS, 1% penicillin/ streptomycin (Gibco) at concentration of 120 cells/uL concentration. The suspension was passed through a Falcon basket filter with pore size 40um (Beckton Dickson). Control titrations: column […] 1536-well plate contained a sixteen point titration (1:2 dilutions) in duplicate of ancitabine (Sigma: A8598) beginning at 40 uM final concentration. Column 2 contained a sixteen point titration (1:2 dilutions) of cycloheximide beginning at 1.4 mM final concentration. Column 3 contained ancitabine at 40 uM and column 4 contained was the vehicle control (0.5% DMSO final concentration). Assay Steps: 5 uL of HeLa cells were plated in Aurora LoBase black clear bottom (cyclic-olefin polymer) 1536-well plates at a final density of 600 cells/well. Controls and library compounds were added with a 1536-well pin array using the Kalypsys pin-tool. The plates were then incubated for 48 hrs in a cell-culture incubator (37 °C; 5% CO2, 98% humidity). Following incubation the plates were read on the Acumen Explorer using the 488 nm laser. Data was collected on objects between 10 and 100 um in size. Cell objects were defined by a 15 um width x 10 um depth filter. The ratio of the total object intensity in PMT1 (500-530 nm emission; GFP) over PMT3 (575-640 nm emission; RFP) was calculated for analysis. Keywords: NIH Roadmap, MLSCN, MLI, MLSMR, qHTS, NCGC, lamin A, Progeria, RNA splicing.
On the technique in general: In qHTS, concentration-response curves come from the screen itself.
With `CCOc1ccc(-n2cnc3c(=O)[nH]c(N)nc32)cc1`, the ratio change, negative = inhibition result was “inactive”.
Consider `O=C(N/N=C\c1cc(Br)c(Br)o1)C1COc2ccccc2O1` (stereo unspecified), for which the ratio change, negative = inhibition entry was “inactive”.
With `OCC1(CCOc2ccccc2)CCN(Cc2cn[nH]c2-c2ccccc2)CC1`, the ratio change, negative = inhibition entry is “inactive”.
Still for that read-out and setting: the value for `Cc1ccccc1C(=O)Nc1ccc(N2CCCCCC2)cc1` was “inactive”; that for `COc1cccc(CN(C)CC(=O)Nc2ccccc2C(=O)Nc2ccccc2)c1` was “inactive”.
For the molecule `O=C(NC(=S)Nc1cccc(-c2ccc(CO)o2)c1)c1cccs1`, the ratio change, negative = inhibition entry is “inactive”.
As for `COc1ccc(Cc2n[nH]c(=S)n2NC(=O)Nc2ccc(C)cc2)cc1`, the ratio change, negative = inhibition entry was “inactive”.
For `Cc1c(-c2cccc(NC(=O)C(C)(C)C)c2)nc2ncccn12`, the ratio change, negative = inhibition entry was “inactive”.
For the molecule `CCOc1cc(C(=O)Nc2nnc3n2CCS3)cc(OCC)c1OCC`, the ratio change, negative = inhibition result is “inactive”.
`CCc1ccc(NC(=O)c2nn(-c3ccc(C)cc3)c(=O)n(C)c2=O)cc1`: the ratio change, negative = inhibition entry is “inactive”.
As to `CC(C)(C)n1nnnc1C(c1ccc2ncccc2c1)N1CCSCC1` (stereo unspecified), the Potency was 6.31 µM (active).
Regarding `COc1cccc(C(O)Cc2nc3ccccc3n2C)c1OC` (stereo unspecified), the ratio change, negative = inhibition entry is “inactive”.
Turning to `COc1cccc(CNC(=O)C2CCN(S(=O)(=O)c3ccc4c(ccn4C)c3)CC2)c1`, the ratio change, negative = inhibition result is “inactive”.
With `CCOC(=O)c1c(SCC(=O)Nc2cccc(C)c2C)nc(=O)[nH]c1C`, the ratio change, negative = inhibition entry is “inactive”.
With `COc1cccc(N2CCN(C(=O)CCCCCn3c(=O)[nH]c4ccccc4c3=O)CC2)c1`, the ratio change, negative = inhibition result was “inactive”.
Consider `COc1ccccc1CNC(=O)c1ccccc1NC(=O)c1nsc2ccccc12`, for which the ratio change, negative = inhibition result was “inactive”.
For the molecule `Cc1cccc(NC(=O)N2CCC(CN3CCc4ccccc4C3)CC2)c1C`, the ratio change, negative = inhibition entry was “inactive”.
Consider `CCN(Cc1ccccc1)S(=O)(=O)c1ccc2c(c1)CCCN2C(C)=O`, for which the ratio change, negative = inhibition result was “inactive”.
As for `COc1ccc(Sc2nc(-c3ccccc3)ncc2OC)cc1`, the ratio change, negative = inhibition entry was “inactive”.
Consider `Cn1sc(=O)c2cc(S(=O)(=O)NC3CC3)ccc21`, for which the Potency was 11.2 µM (active).
As for `COc1ccc(CNC(=O)COCc2cc(-c3cccs3)on2)cc1OC`, the ratio change, negative = inhibition result was “inactive”.
Still for that read-out and setting: the result for `Cc1nc(N2CCCCC2)sc1C=O` reads “inactive”.
In the case of `CC12CN(NC(=O)c3ccc(Cl)cc3)C3(C#N)CC1CCC23C` (stereo unspecified), the ratio change, negative = inhibition entry was “inactive”.
For `CSc1ccc(/C=N\NC(=O)CC(=O)NC(C)C)cc1`, the ratio change, negative = inhibition result is “inactive”.
The same measure, in the same setting: the value for `COc1ccc(C2=NN(C(=O)CCC(=O)O)C(c3cccs3)C2)cc1OC` (stereo unspecified) was “inactive”.
Still for that read-out and setting: the value for `CC1(C)CN(c2ccc(-c3ccnc4ncnn34)cc2)C1=O` was “inactive”; that for `CC1CCN(C(=S)c2cccc([N+](=O)[O-])c2)CC1` was “inactive”.
For `CCOc1ccccc1N1CCN(C(=O)COc2ccc3c(C)cc(=O)oc3c2)CC1`, the ratio change, negative = inhibition result is “inactive”.
Take `COc1cccc(NC(=O)C(=O)NCC(c2ccc3c(c2)OCO3)N2CCN(C)CC2)c1` (stereo unspecified): the ratio change, negative = inhibition result was “inactive”.
For `Cc1ccccc1-n1nc(SCC(=O)O)sc1=S`, the ratio change, negative = inhibition entry is “inactive”.
As to `CN1CCN(/N=C2/C(=O)Nc3ccc([N+](=O)[O-])cc32)CC1`, the ratio change, negative = inhibition result was “inactive”.
For the molecule `S=c1[nH]nc(-c2cccs2)n1/N=C/c1cccs1`, the ratio change, negative = inhibition was 21.8% [at 9.22 µM].
For `O=C(Nc1nnc(-c2ccco2)o1)c1ccc(S(=O)(=O)N2CCOCC2)cc1`, the ratio change, negative = inhibition was 16.1% [at 9.22 µM].
Turning to `Cc1c(CCNC(=O)c2ccc(C(F)(F)F)cc2)sc2nc(-c3ccc(F)cc3)nn12`, the ratio change, negative = inhibition result is “inactive”.
Still for that read-out and setting: the value for `O=C(Nc1ccc(Br)cn1)c1ccc([N+](=O)[O-])cc1Cl` was “inactive”; that for `Cc1ccccc1Nc1nc(N)nc(CSc2nnc3ccccn23)n1` was “inactive”.
Take `CC1CCC(NS(=O)(=O)c2ccc3c(c2)n(C)c(=O)c(=O)n3C)CC1` (stereo unspecified): the ratio change, negative = inhibition entry was “inactive”.
For `CC(=O)Nc1cccc(NC(=O)c2c(-c3ccccc3)noc2C)c1`, the ratio change, negative = inhibition result is “inactive”.
For the molecule `O=C(NCCCN1CCOCC1)c1ccccc1NS(=O)(=O)c1ccc(F)cc1`, the ratio change, negative = inhibition entry was “inactive”.
Take `Cc1ccccc1N1C(=O)C(Oc2ccc(Cl)cc2)C1CNCC1CCCO1` (stereo unspecified): the ratio change, negative = inhibition entry was “inactive”.
As to `O=C1CCC/C(=N\NC(=O)NC2CCCCC2)C1`, the ratio change, negative = inhibition entry was “inactive”.
Regarding `COCCNC(=O)c1ccc(-n2c(SCc3cccnc3)nc3ccccc3c2=O)cc1`, the ratio change, negative = inhibition result is “inactive”.
With `CC1CCCCN1CCCNC(=O)Cn1ncc2c([nH]c3ccccc32)c1=O` (stereo unspecified), the ratio change, negative = inhibition entry was “inactive”.
In the case of `CCc1nnc2c3ccccc3nc(N3CCN(c4ccc(C)cc4C)CC3)n12`, the ratio change, negative = inhibition entry is “inactive”.
Take `CN(C(=O)CSc1nncc2ccccc12)C1CCCCC1`: the ratio change, negative = inhibition result is “inactive”.
In the case of `CSc1ccc(S(=O)(=O)NC2CCCCC2)cc1`, the ratio change, negative = inhibition entry is “inactive”.
Consider `O=C(Oc1cccc(NC2=NS(=O)(=O)c3ccccc32)c1)c1ccncc1`, for which the ratio change, negative = inhibition entry was “inactive”.
Same read-out and setting: the result for `Cc1ccccc1CN1C(=O)c2ccccc2Sc2ccc(C(=O)NCCCN3CCOCC3)cc21` reads “inactive”.
Regarding `COC(=O)c1c(NC(=O)CCCC(=O)O)sc2c1CCCCC2`, the ratio change, negative = inhibition result is “inactive”.
The same measure, in the same setting: the value for `CCN1CCN(CCCNC(=O)c2ccc3c(c2)sc2nc(-c4ccc(OC)cc4)cn23)CC1` was “inactive”; that for `CN1CCN(C(CNC(=O)c2ccccc2F)c2ccc3c(c2)OCO3)CC1` (stereo unspecified) was “inactive”; that for `O=C(Cc1ccc(Cl)cc1)NCc1nc(-c2ccccc2)no1` was “inactive”.
On the same count and under the same terms, the value for `OC(COc1ccc(CN2CCSCC2)cc1)CN1CCCCC1` (stereo unspecified) was “inactive”; that for `CC(=O)c1cccc(-n2nnnc2SCC(=O)NNC(=O)C2CCCCC2)c1` was 7.45% [at 9.22 µM].
Consider `CC1(C)CC(CNCCC(c2ccc(F)cc2)c2ccco2)CCO1` (stereo unspecified), for which the ratio change, negative = inhibition result was “inactive”.
With `Fc1ccccc1N=C1Nc2cccc3cccc1c23`, the ratio change, negative = inhibition result was “inactive”.
`Cc1c(Cl)cccc1NC(=S)N(Cc1ccccc1)Cc1cccnc1`: the ratio change, negative = inhibition result was “inactive”.
On the same count and under the same terms, the value for `COc1cc2c(C(=O)N3CCN(C)CC3)c(CSc3ccccc3)n(C)c2cc1Br` was “inactive”; that for `CC(C)(C)NC(=O)Cn1cnc2cc([N+](=O)[O-])ccc2c1=O` was “inactive”; that for `COc1ccc(NS(=O)(=O)c2ccc(O)c(C(=O)OCC(=O)NC3CCCCC3)c2)cc1` was “inactive”.
The same measure, in the same setting: the result for `CC(C)(C)n1nnnc1C(c1ccc(Cl)cc1)N1CCSCC1` (stereo unspecified) reads -14% [at 46.1 µM]; that for `COc1ccc(S(=O)(=O)NCC2CCCN(C(=O)c3occc3C)C2)cc1` (stereo unspecified), “inactive”; that for `CN(Cc1ccccn1)Cc1nc(-c2ccc(Cl)cc2)no1`, “inactive”.
For the molecule `CN(C)S(=O)(=O)c1ccc(NC(=O)COC(=O)Cn2[nH]c(=O)c3ccccc3c2=O)cc1`, the ratio change, negative = inhibition result was “inactive”.
Turning to `Cc1ccc(CSc2nc3cccnc3n2Cc2ccc(C(=O)NC3CC3)cc2)cc1`, the ratio change, negative = inhibition entry was “inactive”.
Same read-out and setting: the value for `COC(=O)CSc1ncnc2c1cnn2-c1ccc(C)cc1C` was “inactive”.

The values above are taken from PubChem BioAssay AID1487 (National Center for Advancing Translational Sciences (NCATS), 2009).
